Laboratory results taken from PMC5540273 (PLoS ONE, 2017).

Columns and labels:
Details in all cases: concentration: 1 μM, replicates: in singlicate; n = 1
[1] = tested on: AAK1
[2] = tested on: ABL1-nonphosphorylated
[3] = tested on: ABL1-phosphorylated
[4] = tested on: ABL2
[5] = tested on: ACVR1B
[6] = tested on: ACVR1
[7] = tested on: ACVR2A
[8] = tested on: ACVR2B
[9] = tested on: ACVRL1
[10] = tested on: T1, ADCK3
T1 construct: gene CABC1

[11] = tested on: ADCK4
[12] = tested on: AKT1
[13] = tested on: AKT2
[14] = tested on: AKT3
[15] = tested on: ALK
[16] = tested on: T2, AMPK-alpha1
T2 construct: gene PRKAA1
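Further: KINOMEscan kinase panel screen.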

Row | SMILES | %Inh [1] [%] | %Inh [2] [%] | %Inh [3] [%] | %Inh [4] [%] | %Inh [5] [%] | %Inh [6] [%] | %Inh [7] [%] | %Inh [8] [%] | %Inh [9] [%] | %Inh [10] [%] | %Inh [11] [%] | %Inh [12] [%] | %Inh [13] [%] | %Inh [14] [%] | %Inh [15] [%] | %Inh [16] [%]
1 | NS(=O)(=O)CCc1cccc(Nc2nccc(-c3c(-c4cccc(NC(=O)c5c(F)cccc5F)c4)nn4ccccc34)n2)c1 [GSK336735] | 0 | 95.3 | 16 | 78 | 7 | 0 | 0 | 37 | 0 | 9 | 42 | 0 | 16 | 0 | 24 | 20
2 | O=C(NCCCN1CCOCC1)c1cccc(Nc2nccc(Nc3ccc(Oc4ccccc4)cc3)n2)c1 [GW663929] | 8 | 73 | 45 | 47 | 0 | 14 | 0 | 5 | 0 | 15 | 36 | 0 | 11 | 0 | 7 | 0
3 | c1ccc(-c2n[nH]cc2-c2ccnc3ccccc23)nc1 [GW271431] | 16 | 14 | 1 | 16 | 79 | 46 | 2 | 75 | 0 | 20 | 24 | 0 | 2 | 0 | 19 | 19
4 | O=C1Cc2cc(Nc3nc(NCc4cccc(S(=O)(=O)C(F)(F)F)c4)ncc3C(F)(F)F)ccc2N1 | 8 | 0 | 0 | 0 | 0 | 3 | 0 | 0 | 0 | 0 | 2 | 0 | 1 | 0 | 0 | 2
5 | Cn1cc(-c2ccc3c(c2)CCN3C(=O)Cc2ccccc2Cl)c2c(N)ncnc21 [GSK2608885] | 25 | 95.9 | 23 | 85 | 0 | 0 | 0 | 13 | 3 | 1 | 88 | 0 | 0 | 0 | 0 | 2
6 | Cc1cccc(-c2nc(Nc3ccc4ncsc4c3)c3ccccc3n2)n1 [GW867588] | 7 | 0 | 0 | 20 | 35 | 15 | 0 | 2 | 0 | 0 | 0 | 12 | 0 | 0 | 0 | 19
